From PubChem BioAssay
GDH-TPI counter: GDH-TPI coupled enzyme inhibition counter-screen | GDH-TPI coupled enzyme counterscreen, NADH absorbance | inhibition, % at 4.8 µM | 360,000 compounds, 1.2% hits | AID 588335; in the data active = inhibition above about 30%;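 also: 0% = DMSO wells and 100% = wells lacking the enzyme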
Mtb FBA inh: inhibitors of M. tuberculosis fructose-bisphosphate aldolase | purified M. tuberculosis FBA, fluorescence read-out | inhibition, % at 1 µM | 360,000 compounds, 2.3% hits | AID 588726; in the data active = inhibition above about 27%;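 also: 0% = vehicle and 100% = reference inhibitor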
Target sequence (P9WQA3 whole entry, looked up): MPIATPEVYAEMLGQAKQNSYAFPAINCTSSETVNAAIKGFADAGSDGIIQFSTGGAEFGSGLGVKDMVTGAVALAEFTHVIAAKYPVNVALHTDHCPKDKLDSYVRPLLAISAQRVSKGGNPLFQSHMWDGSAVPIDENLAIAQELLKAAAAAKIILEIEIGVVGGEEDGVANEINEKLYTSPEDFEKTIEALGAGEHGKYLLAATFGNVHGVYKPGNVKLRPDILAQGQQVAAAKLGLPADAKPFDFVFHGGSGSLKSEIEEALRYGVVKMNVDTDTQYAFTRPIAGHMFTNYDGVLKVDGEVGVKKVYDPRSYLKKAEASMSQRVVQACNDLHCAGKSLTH
BJeLR lethal: BJeLR cell viability loss; BJeLR (HRASV12) viability, CellTiter-Glo ATP luminescence, 48 h; inhibition, % (concentration not given with the values); 300,000 compounds, 0.17% hits; in the data active = inhibition above about 50%
PrP UTR inh: inhibition of PrP 5' UTR reporter expression. cell-based PrP 5' UTR mRNA reporter, plate reader. inhibition, % (test concentration not listed). 340,000 compounds, 0.35% hits. AID 488862; in the data active = inhibition above about 52%; also: 0 = median of the neutral control wells
PfHsp40 rescue: compounds rescuing yeast from Plasmodium falciparum HSP40 toxicity; S. cerevisiae expressing PfHsp40, growth rescue, ATP luminescence; growth rescue, % at 12.5 µM; 340,000 compounds, 0.68% hits; in the data active = growth rescue above about 28%, passing the limit was not always enough;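 also: yeast W303a lacking pdr1 and pdr3 grown in galactose medium; growth measured after three days at 30 °C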
PrPC TRFRET: cell surface PrPC inhibition, primary TR-FRET screen | TR-FRET read-out | inhibition, % at 13.8 µM | 370,000 compounds, 0.43% hits; in the data active = inhibition above about 24%; also: 0% = median of the test wells and 100% = reference compound wells
* marks the source's active call; other numbers are inactive results; · = no result shown; + = active, no number; ! = not confirmed by another sample. This is a sample that favours compounds with a hit; in the whole collection about 4.5% have one here.

SMILES	GDH-TPI counter	Mtb FBA inh	BJeLR lethal	PrP UTR inh	PfHsp40 rescue	PrPC TRFRET
C=CCNC(=O)CN(C(=O)c1csc2ccc(Cl)cc12)c1cccc(Br)c1	·	·	·	·	·	5
COc1ccc(N(C)C(=O)c2cc3c(s2)-c2c(C)cccc2OC3)c(OC)c1	31*	6	-1	·	1	-3
N=C1C(c2nc3ccccc3s2)=C(O)CN1NC(=O)c1ccccc1[N+](=O)[O-]	14	0	-1	-34	1	2
CC(C)NC(=O)c1cccc(C(F)(F)F)c1	-11	1	10	-53	0	1
CCOc1cc(/C=N/NC(=O)c2ccccc2OCc2ccc(F)cc2)ccc1O	41*	6	·	-15	1	-16
CCc1cc(=O)oc2cc(C)cc(OC(=O)c3ccco3)c12	3	0	-3	-20	1	-1
COc1ccc(C(=O)N/N=C/c2ccc3cccc(O)c3n2)cc1	33*	-1	-20	-30	1	-19
CCOc1ccc(NC(=O)CC(NCc2ccccn2)C(=O)O)cc1 (stereo unspecified)	-3	3	-2	-9	15	2
O=c1ccc2cc(O)c(O)cc2o1	9	115*	-11	-27	0	6
CCN1/C(=C\c2ccc3cc(C)ccc3[n+]2CC)Sc2cc(C)c(C)cc21	1	-4	38	24	-4	-15
CCSc1nc2c(c(=O)[nH]1)C(c1ccccn1)C1=C(CC(C)(C)CC1=O)N2 (stereo unspecified)	12	124*	-3	-19	-1	-7
CN(C)/C=C1/N=C(c2ccccc2)OC1=O	52*	0	3	-6	0	-4
CCOc1ccc(NC(=O)CNC(=O)c2nn(-c3ccc(OC)cc3)c(=O)c3ccccc23)cc1	0	0	-4	-21	0	0
CCc1cc(=O)oc2c(C)c(OCC(=O)NCCCN3CCCC3=O)ccc12	13	24	-2	0	0	6
Cc1cc(C)cc(NC(=O)COc2ccc3c(C)c(Cc4ccccc4)c(=O)oc3c2)c1	·	·	-9	·	·	·
CN(C)CCNC(=O)c1cccc2ccc(-c3ccc(-c4ccccc4)cc3)nc12	10	58*	·	-55	-2	-16
CC(C)[C@H](NC(=O)OC(C)(C)C)C(=O)N1CCC(Oc2cccnc2)CC1	·	·	·	·	·	0
N#Cc1nc(-c2cccs2)oc1NCC1CCCO1 (stereo unspecified)	19	+	-2	-12	2	-5
CC(C)=CCN1CCN(Cc2cccc3nccnc23)CC1CCO (stereo unspecified)	31*	-2	12	-6	-1	-9
CCn1c(O)c(N=NC(=O)CNC(=O)c2ccccc2F)c2ccccc21	26	1	5	-30	0	-42
COc1ccc(N2CCN(C(=O)COC(=O)c3oc4ccc(OC)cc4c3C)CC2)cc1	5	14	-6	-26	2	6
COc1ccc(Oc2nc3c(C)cccn3c(=O)c2/C=C(\C#N)C(N)=O)cc1	6	6	0	-5	1	-2
CCC(C(=O)NC1CCCC1)n1c(-c2ccnc3ccccc23)nc2ccccc21 (stereo unspecified)	·	·	·	·	·	1
CN(C)CCCn1c(N)c(C#N)c2nc3ccccc3nc21	16	146*	-2	-20	-2	-8
O=Cc1ccc(-c2ccccc2C(=O)O)o1	21	8	-1	-13	-1	0
SMILES	GDH-TPI counter	Mtb FBA inh	BJeLR lethal	PrP UTR inh	PfHsp40 rescue	PrPC TRFRET
CCCN1C/C(=C/c2ccc3c(c2)OCO3)C(=O)/C(=C/c2ccc3c(c2)OCO3)C1	13	-2	53*	-19	5	-3
Cc1ccc(NC(=O)c2cnn(-c3ccccc3)c2NC(=O)c2ccco2)cc1	11	181*	5	-19	0	5
CN(C)c1ccc(/C=N\NC(=O)c2csnn2)cc1	42*	-4	2	-96	-1	-4
CCOC(=O)/C(C#N)=C1/C=CN(c2ccc(C)cc2)C=N1	43*	-6	1	-42	-1	-31
O=C(NC(=S)N(CCc1ccccc1)CCc1ccccc1)c1ccco1	14	-1	6	3	187*	3
CCCCCCOC(=O)CCn1[nH]c(=O)c2ccccc2c1=O	15	-4	6	-6	136*	7
O=[N+]([O-])c1ccc(SCCc2ccncc2)cc1	42*!	-3	-5	-8	11	-16
CCc1nn(C(C)C(=O)N2CC(C)CC(C)C2)c(=O)c2cc3occc3n12 (stereo unspecified)	-5	-4	1	-28	-2	9
Nc1c(Cl)cc(-c2[nH]c3cc(C(=O)NCCO)ccc3c(=O)c2O)cc1Cl	11	2	9	-26	43*	-1
CCCC(c1nnnn1Cc1ccc(OC)cc1)N1CCN(c2ccccc2)CC1 (stereo unspecified)	-2	4	13	-1	0	12
Oc1c(Br)cc(Br)c2cccnc12	-1	-5	·	-13	148*	-10
COc1cc(Cl)cc(C2NC(=S)NC(c3ccccc3)=C2C(C)=O)c1OCC(=O)O (stereo unspecified)	12	0	-5	-5	0	-9
S=C(NCCc1ccccc1)NC1CCCCCC1	-4	0	3	-109	88*	-5
Cc1cc(C)cc(C(=O)/C=C2\NC(=O)CS2)c1	39*	-3	-7	-16	-1	0
CCOC(=O)c1cccc(-n2cccc2/C=C2\NC(=O)N(CC(=O)O)C2=O)c1	31*	0	·	-10	0	-6
CC(=O)NC(=S)NNC(=O)CCc1ccccc1	1	0	0	-27	-1	-1
COC(=O)C1=CNC=C(C(=O)OC)C1c1cccc(OC)c1	4	195*	-6	-6	-1	-1
O=C1NC(=Nc2cccnc2)S/C1=C/c1ccc(F)cc1	7	2	2	·	·	4
COc1ccc(-c2csc(NC(=O)c3cc(C)on3)c2C#N)cc1OC	38*	6	6	-15	1	-5
O=C(Nc1ccc(Cl)cc1Cl)OC1CCC12CCC(c1ccccc1)CC2 (stereo unspecified)	·	·	·	·	·	-9
CCC(c1nnnn1Cc1ccc(F)cc1)N(CCCO)Cc1cc2cc3c(cc2[nH]c1=O)OCO3 (stereo unspecified)	35*	13	-9	-17	-1	-2
COc1ccc(N2CCN(c3oc(-c4ccco4)nc3C#N)CC2)cc1	21	-3	0	2	0	7
CO/N=C1\CCn2c1c(C)c1ccccc12	31*	3	7	-3	0	1
CCN(CC)c1nc2c(s1)C(=O)NCCC2	4	-3	0	-41	-2	-3
CCCCCCCCCCOC(=O)Cn1c(COc2ccc(Cl)cc2)[n+](C)c2ccccc21	3	1	-7	-25	7	-2
CCN1CCN(C(=O)c2ccc3c(c2)N(Cc2ccc(C)cc2)CCS3)CC1	7	26	-1	13	1	-6
CC(=O)c1cccc(Nc2cc(C)nc3ccccc23)c1	32*	-6	-1	22	0	-1
